# Compound activity (PubChem)
# This is a sample that favours compounds with a hit; in the whole collection about 5% have one here.
# LmPK inh = LmPK (Leishmania mexicana) enzyme inhibition; Q27686; Potency, µM (doses to about 57.5 µM), for the others: at the highest dose activity change, negative = inhibition, most hits filed as inhibitors; AID 1721; purified LmPK, Kinase-Glo ATP luminescence, 1 h; 0.37% of 290,000 active; further: potency means the concentration at half of the fitted maximal effect
# Target sequence (Q27686 whole entry, looked up): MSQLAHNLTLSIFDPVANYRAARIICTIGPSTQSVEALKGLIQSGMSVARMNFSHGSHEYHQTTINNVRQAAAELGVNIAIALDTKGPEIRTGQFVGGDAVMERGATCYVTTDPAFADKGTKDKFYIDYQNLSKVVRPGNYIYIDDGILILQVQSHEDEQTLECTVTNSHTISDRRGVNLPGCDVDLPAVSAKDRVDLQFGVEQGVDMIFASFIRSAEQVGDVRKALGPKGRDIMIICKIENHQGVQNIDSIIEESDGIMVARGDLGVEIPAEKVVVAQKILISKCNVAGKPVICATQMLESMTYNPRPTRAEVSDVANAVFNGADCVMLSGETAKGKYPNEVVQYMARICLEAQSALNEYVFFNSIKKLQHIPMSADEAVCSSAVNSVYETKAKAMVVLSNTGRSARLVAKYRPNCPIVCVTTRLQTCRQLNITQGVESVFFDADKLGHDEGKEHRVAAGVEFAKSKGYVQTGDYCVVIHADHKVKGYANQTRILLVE
#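 0.1 nM LmPK, 0.5 mM PEP, 0.1 mM ADP; 50 mM imidazole pH 7.2, 7 mM MgCl2, 50 mM KCl; 1 h RT. Kinase-Glo luminescence readout, normalized to no-enzyme (full inhibition) and uninhibited wells.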
# Vaccinia mCherry = vaccinia inhibition (mCherry reporter); Vaccinia virus mCherry reporter infection, fluorescence; Potency, µM (highest dose often 36.5 µM), without a hit: top-dose activity change, negative = inhibition, actives largely listed as inhibitors; 0.63% of 310,000 active; AID 720579; calls by dose curve; tested in A549 cells; further: potency means the concentration at half of the fitted maximal effect; nearly all actives have a fitted effect of over 35% in size
# VACV Venus inh = vaccinia inhibition (Venus reporter); 0.46% of 330,000 active; Vaccinia virus Venus reporter expression, fluorescence; Potency, µM (doses to about 36.5 µM), for the others: at the top dose activity change, negative = inhibition, usual class: inhibitors; calls by dose curve; tested in A549 cells; further: potency means the concentration at half of the fitted maximal effect; nearly all actives have a fitted effect of over 30% in size
# HCMV inh = human cytomegalovirus inhibition; 4.5% of 410,000 active; HFF cells, HCMV-luciferase reporter, 72 h; active compounds read low; activity change, negative = inhibition, % at 57.5 µM; in the data active means activity change below about -60%; inconclusive means no clear call, values can overlap the other calls; inactive means above about -39%
#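 Human foreskin fibroblasts infected with luciferase-reporter HCMV at MOI 1 PFU/cell, compounds at two doses. Luciferase measured 72 h post infection; normalized to buffer-only basal and Salinomycin (10uM) controls.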
# Tb PYK inh = inhibitors of Trypanosoma brucei pyruvate kinase; Potency, µM (series often up to 76.8 µM), for the others: top-dose activity, negative = inhibition, hits mostly inhibitors; Q57TT1; TbPYK enzyme, Kinase-Glo Plus ATP luminescence, 45 min; 0.12% of 410,000 active; further: potency means the concentration at half of the fitted maximal effect; nearly all actives have a fitted effect of over 50% in size
#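 Luminescent Kinase-Glo Plus end-point after 45 min room-temperature reaction of T. brucei pyruvate kinase started with 130 uM ADP (final). Buffer TEA 50 mM pH 7.2 with KCl, MgCl2, BSA, Tween-20; titration-based qHTS with fitted concentration-effect curves.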
# * = called active by the depositor; i = inactive; ? = inconclusive; · = no result shown; + = active, no number; ! = not active in a repeat; [ ] = dose if it differs, or a comment. Unless noted, the call rests on the fitted dose curve; in most records, active means well fitted curve in the direction sought with a large enough effect; inconclusive means small, poorly fitted or top-dose-only effect, or another doubt; inactive means no such curve, though single readings can be large; an effect the other way counts as inactive or inconclusive. On the % scale 0 is the no-effect control and ±100 the full control effect.
SMILES,LmPK inh,Vaccinia mCherry,VACV Venus inh,HCMV inh,Tb PYK inh
c1ccc(-c2cc3ccccc3[nH]2)cc1,-6.9%,-14.3%,-9.3%,-65.1*,8.9%
Cc1csc2nc(COC(=O)c3cccc(NC(=O)COc4ccc(Cl)cc4)c3)cc(=O)n12,·,-10.4%,-7.5%,26.8,5.6%
O=C(Nc1ccccc1N1CCCCC1)c1cccc([N+](=O)[O-])c1,0.3%,-16.6%,-6.4%,-29.8,2.1%
S=C(NCC1CCCO1)N1CCN(c2cccc(Cl)c2)CC1 (stereo not given),-10.2%,?,-17.9%,-39.2,-5.9%
CCOC(=O)c1c(C)n(C)c2ccc(O)c(CN(C)C)c12,0.7%,·,-27.6%,?,-9.3%
CC(C)(C)NC(=O)C[C@H]1C[C@H](C(=O)N2CCOCC2)[C@@]2(CCC3CCCC3)c3[nH]c4cc(-c5ccco5)ccc4c3CCN2C1=O,·,?,10µM*,·,0.2%
COc1ccc(N2CCN(CCCn3c(=S)[nH]c4ccccc4c3=O)CC2)cc1,5.5%,·,·,-71.8*,0.0%
CCOC(=O)C1=C(COC(=O)COc2cccc(C)c2C)NC(=O)NC1C (stereo not given),·,·,·,-15.9,-7.7%
CCCCNC(=O)c1cc(-c2cccnc2)nc2ccc(S(=O)(=O)NCCCC)cc12,·,?,?,?,0.0%
O=C(Nc1sc2c(c1C(=O)Nc1ccc(Cl)cc1)CCCC2)c1cccs1,·,12.6µM*,?,8.7,0.8%
Cc1ccc(OCCn2cc(C(=S)N3CCCC3)c3ccccc32)cc1C,2.1%,3.98µM*,-25.5%,-97.9*,?
COc1ccccc1N(C)S(=O)(=O)c1ccc(C(=O)Nc2ccc(N3CCOCC3)cc2)cc1,7.7%,?,?,-61.7*,3.8%
Cc1ccc(N)cc1O,·,-14.5%,-2.9%,-24.6,0.1%
CCCC(=O)Nc1ccc2c(c1)C(=O)NC2=O,-3.2%,i,-6.0%,?,-7.6%
Cc1cccc(CN2C(=O)NC(c3ccccc3)(c3ccccc3)C2=O)c1,-0.4%,?,-22.7%,-69.4*,4.4%
O=C(Cc1ccccc1)N1CCCC(c2nc(-c3ccc(S(=O)(=O)N4CCCC4)cc3)no2)C1 (stereo not given),3.8%,i,-2.9%,-39.4,1.2%
O=C(O)C1C(c2ccccc2)C(C(=O)OCCCO)C1c1ccccc1 (stereo not given),6.0%,·,·,20.6,1.5%
S=C(NCCCN1CCOCC1)N1CCN(c2nc(-c3ccccc3)cs2)CC1,2.2%,?,?,?,-18.6%
CC1Sc2ccc(S(=O)(=O)N3CCC(C(=O)N(C)Cc4ccccc4)CC3)cc2NC1=O (stereo not given),-0.1%,-11.7%,-8.6%,-64.0*,0.8%
C=C(C)c1cccc(C(C)(C)NC(=O)Nc2nncs2)c1,6.4%,-12.3%,-14.3%,-18.5,2.0%
CC(C)NC(=O)N1CCN(c2ccncc2S(=O)(=O)N2CCOCC2)CC1,-3.5%,·,-23.5%,16.0,-2.7%
CCCN(C)C1CN(Cc2cn(Cc3cccc(C(F)(F)F)c3)nn2)S(=O)(=O)C1 (stereo not given),·,-4.9%,-9.5%,-99.6*,5.4%
Cc1nn(Cc2c(Cl)cccc2Cl)c(C)c1NC(=O)c1cnn2c(C(F)F)cc(-c3ccccc3)nc12,0.2%,-21.0%,-15.9%,-7.8,-3.8%
Cn1c(C(=O)N2CCCC(C(=O)NCCCSC3CCCCC3)C2)cc2sccc21 (stereo not given),-1.1%,-27.8%,?,-61.1*,6.3%
O=[N+]([O-])c1cc(-c2nnc(Nc3ccc(O)cc3)c3ccccc23)ccc1N1CCOCC1,1.1%,?,-25.8%,-69.2*,0.7%
SMILES,LmPK inh,Vaccinia mCherry,VACV Venus inh,HCMV inh,Tb PYK inh
O=C(Nc1ccc(N2CCCC2)cc1)c1cccc(Cl)c1Cl,-4.3%,?,-21.4%,-80.3*,-2.8%
N#Cc1ccccc1CN1C(=O)c2ccccc2Sc2ccc(C(=O)OCc3ccco3)cc21,·,-14.6%,-11.6%,-10.3,9.0%
O=C1C(=O)c2ncccc2-c2cccnc21,·,·,·,·,-3.3%
CCOC(=O)N1CCN(S(=O)(=O)c2ccc(C(=O)N(CCCN(C)C)c3nc4ccc(CC)cc4s3)cc2)CC1,6.9%,-28.7%,-25.5%,-62.1*,2.3%
Cc1nnc(NC(=O)CSc2ncnc3c2cnn3-c2ccccc2C)s1,3.3%,-17.8%,-6.9%,-6.5,5.2%
O=C(NC(=S)Nc1nc(-c2ccc([N+](=O)[O-])cc2)cs1)c1ccco1,-3.6%,-14.7%,-12.0%,-83.7*,-4.2%
Cc1cc(F)ccc1S(=O)(=O)Nc1ccc2c(c1)CCCN2C(=O)c1cccs1,·,-28.1%,-26.6%,?,-0.8%
CCOC(=O)CN1C(=O)N[C@@H](c2ccccc2)[C@@H](C(=O)OC)[C@H]1C,-1.8%[11.5 µM],-18.4%,-2.5%,-21.1,-6.6%
Clc1ccc(C[n+]2cc(-c3ccccc3)n3c2CCC3)cc1Cl,0.2%,i,-10.4%,-72.2*,-5.4%
CN(c1ccccc1)S(=O)(=O)c1ccc(Cl)nc1,2.2%,?,-28.0%,-17.2,3.1%
Cc1ccc(-c2nnc(SCC(N)=O)nc2-c2ccc(C)cc2)cc1,-2.1%,-13.6%,-7.6%,?,1.1%
COc1ccc(C(=O)Nc2cccc(C(=O)N3CCCCC3)c2)cc1,-2.3%,-6.0%,-20.0%,24.4,-4.7%
COc1ccc(NC(=O)c2ccc(COCC(F)(F)F)cc2)cc1OC,-4.3%,i,-25.3%,-23.6,-1.6%
O=C1C(=Cc2ccccc2Cl)CCc2ccccc21,·,-4.4%,-4.3%,24.5,31.6µM*
O=C(c1ccccc1[N+](=O)[O-])N1CCC[C@@H]1c1noc2ccccc12,·,·,·,-61.6*,·
COc1ccc(-c2nn(-c3ccccc3)cc2/C=N/N=C(N)N)cc1OC,-2.9%,?,?,?,1.6%
O=c1c2ccccc2nc(/C=C/c2ccc(Br)cc2)n1CCCO,3.6%,·,·,-71.2*,4.0%
O=C(CNc1cccc2ccccc12)N/N=C/c1ccccn1,0.5%,?,-8.6%,5.3,-0.9%
CN(C)c1ccc(NC(=O)CN2CCC(N3CCCCC3)CC2)cc1,-12.4%,·,·,-20.2,-0.2%
Cc1cc(NC(=O)CSc2nc(C3CCCCC3)nc3ccccc23)no1,0.3%,·,?,-76.3*,0.6%
CN(C)S(=O)(=O)c1ccc(NC(=O)N2CCN(c3cccc(C(F)(F)F)c3)CC2)cc1,4.4%,·,·,-79.4*,-1.5%
O=C(COC(=O)c1cccc(S(=O)(=O)N2CCc3ccccc32)c1)NCc1ccco1,6.5%,-20.0%,-17.0%,-96.0*,-3.8%
CC1=Nc2cc(C(=O)NC3CCCC3)ccc2Sc2ccc(C)cc21,·,-7.4%,?,-93.4*,-1.4%
CC(=O)Oc1ccc(-c2ccc(C(=O)Nc3cccc(S(=O)(=O)N4CCOCC4)c3)cc2)cc1,1.9%,15.8µM*,?,-97.7*,6.8%
COc1ccc(Nc2cc(C)nc(NCc3ccccc3)n2)cc1,1.1%,-6.7%[7.34 µM],-9.1%[7.34 µM],?,0.0%
SMILES,LmPK inh,Vaccinia mCherry,VACV Venus inh,HCMV inh,Tb PYK inh
CCC1=Nc2cc(C(=O)NC3CCCC3)ccc2Sc2ccc(Cl)cc21,·,?,?,-70.5*,-7.9%
COc1ccc(NC(=O)CSc2c3c(nc4ccccc24)CCC3)cc1Cl,·,-6.1%,-10.7%,5.9,2.0%
NS(=O)(=O)c1ccc(CCNc2nc3c(-c4cccc(F)c4)nnn3c3ccc(Cl)cc23)cc1,·,-24.7%,-18.7%,-101.6*,0.4%
COc1cccc(CN2CCN(Cc3ccc(C#CC(C)(C)O)s3)CC2CCO)c1 (stereo not given),5.1%,-9.2%,-5.8%,-0.6,-0.5%
Cc1ccccc1NC(=O)c1cc2ccccn2n1,12.6µM*,·,·,21.2,10.5%
CC(C)c1ccc(N=c2c([N+](=O)[O-])nn(-c3ccc4c(c3)OCCO4)n2O)cc1,5.3%,?,-27.5%,-1.1,7.9%
